This passage reports Potency results from PubChem BioAssay AID686978 (National Center for Advancing Translational Sciences (NCATS), 2013).

The whole screen tested about 420,000 compounds, of which about 64,000 (15%) were called active. Roughly 27% stayed inconclusive and do not appear here. Calls come from the whole dose curve; as a rule, active = well fitted inhibition curve with a large enough effect; inconclusive = small, poorly fitted or top-dose-only effect; inactive = flat fitted curve, though single readings scatter. A selection follows. Where a call stands in place of a potency, no number is given.
Potency is the fitted concentration of half-maximal effect.

This test in a line: qHTS for Inhibitors of human tyrosyl-DNA phosphodiesterase 1 (TDP1): qHTS in cells in absence of CPT. Note: nearly all actives have a fitted effect of over 55% in size. The following applies: DT40 Tdp1-/- hTDP1 cells, no CPT, ATP luminescence, 48 h; activity change, negative = growth inhibition: at 46.2 µM (top of the series). Summed up:
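Growth kinetics read by CellTiter-Glo luminescence after ≥48 hr at 37 °C. Cells: DT40 Tdp1-/- stably carrying human TDP1, 400 per well, compound exposure in the absence of CPT (DMSO vehicle).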
On to `NS(=O)(=O)c1ccccc1NC(=O)c1c(O)c2ccccc2[nH]c1=O`, for which the Potency entry is “inactive”.

As to `Cc1cc(C(F)(F)F)n2ncc(-c3ccccc3)c2n1`, the Potency result is “inactive”.

As to `Cc1cc(=O)[nH]c(=S)[nH]1`, the Potency entry is “inactive”.

Consider `COc1ccc([C@H]2CC(=O)C=C(c3ccc(C)cc3)C2)cc1`, for which the Potency entry is “inactive”.

On to `Cc1cc(NC(=O)COc2ccc([N+](=O)[O-])cc2)no1`, for which the Potency result is “inactive”.

For `COc1ccccc1N1CCN(c2ncnc3onc(-c4cccc(Cl)c4)c23)CC1`, the Potency result is “inactive”.

With `Oc1ccc(CN2CCN(c3ncccn3)CC2)cc1`, the Potency entry is “inactive”.

Regarding `CC(C(=O)N1CCN(c2ccccc2F)CC1)c1ccc([N+](=O)[O-])cc1` (stereo not given), the Potency entry was “inactive”.

With `Cc1nccn1CCCNC(=O)CC1C(=O)NCCN1Cc1ccc(Cl)c(F)c1` (stereo not given), the Potency result was “inactive”.

As for `COc1ccc(/C(C)=N\NC(=O)c2ccc(-c3ccccc3)cc2)c(F)c1`, the Potency entry is “inactive”.

Consider `Cc1c(C(=O)Nc2cccc(-c3nnc4n3CCCCC4)c2)oc2ccccc12`, for which the Potency is 16.4 µM (active).

Turning to `COc1ccc(NC(=O)CCCN2C(=O)C(c3ccccc3)Oc3cccnc32)cc1` (stereo not given), the Potency entry was “inactive”.

Regarding `CSCCC(NC(=O)c1ccco1)C(=O)Nc1cc(C)ccn1` (stereo not given), the Potency entry was “inactive”.

As to `Cn1cc(CCC(=O)N2CCCC(C(=O)c3ccc(C(C)(C)C)cc3)C2)cn1` (stereo not given), the Potency was 20.6 µM (active).

Take `COc1ccc(CCNC(=O)CSc2nnc(-c3cccc(F)c3)o2)cc1OC`: the Potency result is “inactive”.

Turning to `Cc1ccc(C)c(NC(=O)C2Cc3ccccc3CN2C(=O)OCc2ccccc2)c1` (stereo not given), the Potency was 20.6 µM (active).

Take `Cc1cc(NC(=O)CSCc2nc(-c3cccc(Cl)c3)oc2C)no1`: the Potency result was “inactive”.

For the compound `Cc1cc(=O)cc(C)[nH]1`, the Potency result is “inactive”.

For `COCCOC(=O)C1=C(C)NC(=O)CC1c1cc2c(cc1Br)OCO2` (stereo not given), the Potency entry is “inactive”.

`CCCn1c(N)c(C(=O)CSc2nnc(-c3cccnc3)n2-c2ccc(C)cc2C)c(=O)[nH]c1=O`: the Potency result was “inactive”.

Regarding `CC1OC2C(OC1C)N(S(C)(=O)=O)CCN2S(C)(=O)=O` (stereo not given), the Potency result is “inactive”.

For the compound `C/C(N)=C(/C#N)C(=O)COC(=O)C1=NN(c2ccccc2)C(=O)CC1`, the Potency result was “inactive”.

In the case of `Cc1nnc(SCC(=O)NCc2ccccc2)s1`, the Potency result was “inactive”.

Regarding `CCCCN1C(=O)C(CC(=O)NCc2cccs2)CC(C(=O)N2CCCCCC2)=C1C` (stereo not given), the Potency entry was “inactive”.

`Cc1c(-c2cccc(Cl)c2)nc2ccccc2c1C(=O)OCC(=O)N(C)C1CCS(=O)(=O)C1` (stereo not given): the Potency entry was “inactive”.

In the case of `O=C(Nc1c2c(nn1-c1cccc(Cl)c1)CS(=O)(=O)C2)c1cccs1`, the Potency result is “inactive”.

In the case of `COc1cc(C)c(S(=O)(=O)N2CCOCC2)c(C)c1C`, the Potency result was “inactive”.

With `Cc1oc2c(C)c3oc(=O)c(CC(=O)N[C@@H](CC(C)C)C(=O)N[C@@H](Cc4ccccc4)C(=O)O)c(C)c3cc2c1C`, the Potency entry is “inactive”.

For the compound `Cc1nn(CC(=O)N2CCCCC2)c(=O)c2nn(-c3ccccc3)c(C)c12`, the Potency entry is “inactive”.

`COc1ccc(/C(N)=N/OC(=O)Cc2ccccc2)cc1`: the Potency entry is “inactive”.

For `CCOC(=O)c1sc(=S)n(-c2cccc(OC)c2)c1N`, the Potency is 11.2 µM (active).

As to `O=C(Nc1ccc2c(c1)OCCO2)c1cnccn1`, the Potency result is “inactive”.

As to `CC(=O)c1cccc(NC(=S)N2CCCC2)c1`, the Potency entry was “inactive”.

`Cc1cc(C)cc(NC(=O)Cc2csc(C)n2)c1`: the Potency result was “inactive”.

For the compound `COc1ccc(CNS(=O)(=O)c2cc(-c3cc(C)no3)ccc2C(C)C)cc1`, the Potency was 0.731 µM (active).

Take `CCSC1(SCC)N=C(N)C2(C#N)C(c3ccccc3)NC(C)=CC12C#N` (stereo not given): the Potency entry was “inactive”.

Turning to `O=C(OCCO)c1cc(Cl)c(C(=O)OCCO)cc1Cl`, the Potency result was “inactive”.

On to `Cn1c(=O)cc(SCC(=O)N2CCN(C(=O)c3ccco3)CC2)c2ccccc21`, for which the Potency result was “inactive”.

Turning to `COc1ccccc1OCC(=O)O/N=C(\N)c1ccccn1`, the Potency entry is “inactive”.

As for `Cc1nnc(SCC(=O)N(C(C)C)C(C)C)nc1C`, the Potency entry is “inactive”.

In the case of `CN1CCN(S(=O)(=O)c2cccc(C(=O)Nc3sccc3C#N)c2)CC1`, the Potency entry was “inactive”.

As to `CCOC(=O)C1CCN(S(=O)(=O)c2cc(F)ccc2OC)CC1`, the Potency entry was “inactive”.

With `CCOC(=O)c1sc2nc(C)[nH]c(=O)c2c1C`, the Potency result was “inactive”.

Take `O=C(COC(=O)c1cccs1)Nc1ccccc1Cl`: the Potency entry is “inactive”.

With `Cc1ccc(Oc2cc(NC(=O)CCCn3nc(C)c([N+](=O)[O-])c3C)cc([N+](=O)[O-])c2)cc1`, the Potency is 18.4 µM (active).

Turning to `CCCCc1nc2ccc(F)cc2cc1C`, the Potency result is “inactive”.

On to `CSc1n[nH]c(-c2ccco2)n1`, for which the Potency entry is “inactive”.

As to `Nc1ccc(C(=O)NCc2ccccc2)cc1`, the Potency result is “inactive”.

Take `CCN(CC)c1nc(C#N)nc(OC)n1`: the Potency result was “inactive”.

In the case of `COc1ccc(CNC(=O)C2CCN(S(=O)(=O)N3CCOCC3)CC2)cc1`, the Potency entry was “inactive”.

For `CCOC(=O)C1=CN(Cc2ccc(Br)cc2)S(=O)(=O)N(C)C1C` (stereo not given), the Potency result was “inactive”.

In the case of `CCC1Sc2ccc(S(=O)(=O)CCC(=O)NCc3cccs3)cc2NC1=O` (stereo not given), the Potency was 14.6 µM (active).

In the case of `CCN(CC)c1ccc(NC(=O)C2CCC(CNc3c(N4CCCC4)c(=O)c3=O)CC2)c(C)c1` (stereo not given), the Potency is 14.6 µM (active).

Turning to `CC1CCCC(C)N1C(=O)CSc1nnnn1C1CCCC1` (stereo not given), the Potency result was “inactive”.

Take `Cc1ccc(S(=O)(=O)NCC(=O)N2CCN(c3ccccn3)CC2)cc1`: the Potency entry was “inactive”.

For the compound `CCOC(=O)CSc1nnc(NC(=O)c2cccc(S(=O)(=O)N3CCCCC3)c2)s1`, the Potency entry was “inactive”.

Regarding `O=C(Nc1ccc(Cl)cc1)c1cnn2c1NC(=C1CC1)C=C2C(F)F`, the Potency entry was “inactive”.

Turning to `COc1cccc(NC(=O)CN(C)C(=O)c2cc(C3CC3)nn2-c2ccccc2)c1`, the Potency entry is “inactive”.

In the case of `CCOc1cccc(NC(=O)c2ccc(F)c(S(=O)(=O)N(CC)c3cccc(C)c3)c2)c1`, the Potency was 25.9 µM (active).

Turning to `COc1cccc(CN2CCC(C(=O)NC(c3ccc4c(c3)OCO4)c3ccccn3)CC2)c1` (stereo not given), the Potency entry was “inactive”.

In the case of `COc1ccccc1NC(=O)CC(NCCN(C)C)C(=O)O` (stereo not given), the Potency entry is “inactive”.

For the compound `CCOC(=O)c1ccc(NC(=O)c2c(NCc3cccc(OC)c3)sc3c2CCC3)cc1`, the Potency is 11.6 µM (active).

Take `CC(NS(=O)(=O)c1ccc(Br)cc1)C(=O)NCC1CCCO1` (stereo not given): the Potency entry was “inactive”.

As to `COc1ccc(CNC(=O)CCC(=O)Nc2nnc(C(C)C)s2)cc1`, the Potency entry was “inactive”.

`CN(C(=O)CN1C(=O)NC(C)(CCc2ccccc2)C1=O)c1ccccc1` (stereo not given): the Potency entry was “inactive”.

Take `Cc1cccc2cc(CN(Cc3cccs3)C(c3nnnn3C3CCCC3)C(C)C)c(=O)[nH]c12` (stereo not given): the Potency entry was “inactive”.

Take `CCOC(=O)CC(NC(=O)C1c2ccccc2Oc2ccccc21)c1ccc(C)cc1` (stereo not given): the Potency result was “inactive”.

As for `Cc1ccccc1OCc1ccc(-c2nc(C#N)c(N3CCCCC3)o2)o1`, the Potency is 23.1 µM (active).

With `Cn1c(=O)c2c(nc(Oc3ccc(C#N)cc3)n2Cc2ccc(Cl)cc2Cl)n(C)c1=O`, the Potency entry is “inactive”.

`COc1ccc(C2OC(=O)CC2C(=O)NC(C)C)cc1` (stereo not given): the Potency entry was “inactive”.

As to `CCCOc1ccc(C2NC(=O)NC(c3ccccc3)=C2C(C)=O)cc1OCC` (stereo not given), the Potency is 23.1 µM (active).

Take `CC1CCC(NC(=O)CNC(=O)c2ccc3ccccc3c2)CC1` (stereo not given): the Potency entry was “inactive”.

Turning to `O=S(=O)(N/N=C\c1cccn1-c1ccccc1)c1ccc2ccccc2c1`, the Potency entry was “inactive”.

For the compound `CCOC(=O)c1c(/N=C/C2C(=O)CC(C)(C)CC2=O)sc(C)c1C`, the Potency entry was “inactive”.

Take `Cn1c(=O)c2c(ncn2CC(=O)N/N=C/c2cn[nH]c2-c2ccc(F)cc2)n(C)c1=O`: the Potency entry is “inactive”.

In the case of `COc1cc2c(cc1OC)C(Cc1cc(OC)c(OC)cc1[N+](=O)[O-])=NCC2`, the Potency was 11.6 µM (active).

For `COc1ccc(C(=O)NC2CCN(C(=S)Nc3ccccc3)CC2)cc1`, the Potency result was “inactive”.

As for `Nc1ccccc1C(=O)NC1CCCCNC1=O` (stereo not given), the Potency result is “inactive”.

With `COc1ccc(S(=O)(=O)NCC(c2ccc(C)cc2)N2CCN(C)CC2)cc1OC` (stereo not given), the Potency result was “inactive”.

Take `COc1ccc(-n2c(Cc3cccn3C)nnc2SCC(=O)Nc2cc(C)cc(C)c2)cc1`: the Potency entry was “inactive”.

Consider `COc1ccccc1-c1nc(SC)n[nH]1`, for which the Potency result is “inactive”.

`COC(=O)[C@@]1(Cc2ccc(F)cc2)[C@H]2c3cc(C(=O)N4CCCC4)n(Cc4ccc(OC(F)(F)F)cc4)c3C[C@H]2CN1C(=O)c1ccccc1`: the Potency is 18.4 µM (active).

Take `COc1ccc(N=C2C=CC(=O)O2)cc1`: the Potency was 4.61 µM (active).

As to `Cc1ccc(NC(=O)c2oc3ccccc3c2C)c([N+](=O)[O-])c1`, the Potency result is “inactive”.

As for `CC(=O)Nc1cccc(OCC(=O)/C=C2\N(C)c3ccccc3C2(C)C)c1`, the Potency was 7.31 µM (active).

With `Cc1occc1-c1nnc(SCC(=O)NC2CCCCC2)o1`, the Potency entry was “inactive”.

With `COc1ccccc1C(=O)COC(=O)CSCC(=O)Nc1cc(C)on1`, the Potency entry is “inactive”.

Regarding `CCc1cc(=O)oc2c(C)c(OCC(=O)N3CC[C@@]4(O)CCCC[C@H]4C3)ccc12`, the Potency result was “inactive”.

As to `CCn1cc(-c2cc(C(=O)O)on2)c(C)n1`, the Potency entry is “inactive”.

`CCOC(=O)C1CCCN(C(=O)c2ccc3c(c2)sc2nc(-c4ccc(CC)cc4)cn23)C1` (stereo not given): the Potency was 5.17 µM (active).

Consider `Cc1nc2ccc(C(=O)O)cc2[nH]1`, for which the Potency entry was “inactive”.

With `O=C1c2cccc3cccc(c23)N1CN1CCN(c2ccccn2)CC1`, the Potency entry is “inactive”.

Consider `COC(=O)Cc1[nH]n(-c2nc3ccccc3s2)c(=O)c1C(C)=Nc1ccc(OC)cc1`, for which the Potency was 3.26 µM (active).

With `O=C(CN1CCC(O)(c2ccccc2)CC1)Nc1ccc2c(c1)OCCO2`, the Potency result was “inactive”.

Take `CSCCC(Nc1ccc(S(=O)(=O)N2CCOCC2)cc1[N+](=O)[O-])C(=O)OCC(=O)N(C(C)C)C(C)C` (stereo not given): the Potency result is “inactive”.

Turning to `COc1ccc(C(=O)OCC(=O)c2ccc(C)c(S(=O)(=O)N3CCOCC3)c2)cc1OC`, the Potency was 11.6 µM (active).

Consider `COc1ccc(S(=O)(=O)NC(C)C(=O)Nc2cccc([N+](=O)[O-])c2)cc1` (stereo not given), for which the Potency entry is “inactive”.

For `CCS(=O)(=O)Nc1cc(C(=O)OC)ccc1C(=O)OC`, the Potency result is “inactive”.

In the case of `COc1ccc(/C=C/C(=O)c2ccc(NS(=O)(=O)c3ccc(C)cc3)cc2)cc1O`, the Potency was 20.6 µM (active).

Regarding `CN(CC#CCC(c1ccccc1)c1ccccc1)C(C)(C)C`, the Potency was 17.8 µM (active).

For `COc1ccc(NC(=O)CN(C)C(=O)c2ccc(COc3ccccc3)o2)cc1`, the Potency result is “inactive”.

Consider `O=C(Nc1ccc(CN2CCOCC2)cc1)c1cc(Cl)ccc1Cl`, for which the Potency entry was “inactive”.

As to `O=C(Cc1ccc(F)cc1)NC1CCCC1`, the Potency result is “inactive”.

For `CCOC(=O)c1c(C)nc2c(c1C)c(=O)oc1ccccc12`, the Potency entry is “inactive”.

Consider `COc1ccc(S(=O)(=O)N2CCOC2CNC(=O)C(=O)NCc2ccncc2)cc1OC` (stereo not given), for which the Potency result is “inactive”.
